# Compounds with a hit are over-represented: about 18% of the library has one in this group of screens.
# PLK1 PBD block – blocks phosphopeptide binding to human PLK1 polo-box domain; actives 2.8% (n = 360,000); Potency, µM, for inactives: max response, negative = inhibition, usual class: inhibitors; Plk1 PBD binding of FITC phosphopeptide, fluorescence polarization; P53350; also: series mostly up to about 57 µM; nearly all actives have a fitted effect of over 65% in size
# Target sequence (P53350 whole entry, looked up, the tested form may be a part): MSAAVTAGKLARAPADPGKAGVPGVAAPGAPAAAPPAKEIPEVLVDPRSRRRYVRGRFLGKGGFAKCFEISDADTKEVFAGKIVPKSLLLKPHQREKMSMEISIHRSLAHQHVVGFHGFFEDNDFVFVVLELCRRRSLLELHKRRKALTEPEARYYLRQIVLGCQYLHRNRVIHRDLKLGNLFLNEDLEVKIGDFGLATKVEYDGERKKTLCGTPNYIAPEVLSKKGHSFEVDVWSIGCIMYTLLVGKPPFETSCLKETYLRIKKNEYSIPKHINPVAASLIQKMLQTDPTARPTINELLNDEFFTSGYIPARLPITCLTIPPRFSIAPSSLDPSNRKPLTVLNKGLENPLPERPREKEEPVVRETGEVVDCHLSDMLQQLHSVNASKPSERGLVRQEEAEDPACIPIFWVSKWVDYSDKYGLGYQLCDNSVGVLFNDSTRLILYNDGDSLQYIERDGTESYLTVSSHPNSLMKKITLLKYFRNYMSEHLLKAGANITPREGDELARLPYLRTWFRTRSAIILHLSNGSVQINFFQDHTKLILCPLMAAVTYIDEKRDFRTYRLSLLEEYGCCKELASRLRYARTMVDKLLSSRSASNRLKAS
# TDP1 inh – TDP1 (human) enzyme inhibition; Q9NUW8; recombinant TDP1, AlphaScreen DNA substrate cleavage; Potency, µM (titrated, usually from 130 µM), without a hit: top-dose activity change, negative = inhibition, usual class: inhibitors; actives 0.28% (n = 350,000); AID 485290; also: nearly all actives have a fitted effect of over 40% in size
#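 Recombinant human Tdp1 (E. coli-expressed, 1 nM final) preincubated with compounds 15 min at room temperature, then 5'-biotin/3'-phosphotyrosine-FITC DNA substrate (15 nM final) added for 5 min. AlphaScreen beads (10 ug/ml final) added 10 min; cleavage lowers signal.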
# TDP1 cell CPT – DT40-hTDP1 cell growth loss with CPT | chicken DT40 Tdp1-/-;hTDP1 cells + 20 nM CPT, ATP luminescence, 48 h | Potency, µM (highest dose often 46.2 µM), for inactives: at the highest dose activity change, negative = growth inhibition, usual class: inhibitors | actives 12% (n = 420,000) | AID 686979; also: nearly all actives have a fitted effect of over 55% in size
#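 Chicken DT40 Tdp1-/- cells complemented with human TDP1, 400 cells/well, exposed to compounds plus 20 nM camptothecin for at least 48 h at 37 C; viability read as ATP content by CellTiter-Glo luminescence.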
# DT40 TDP1 no CPT – qHTS for Inhibitors of human tyrosyl-DNA phosphodiesterase 1 (TDP1): qHTS in cells in absence of CPT. DT40 Tdp1-/- hTDP1 cells, no CPT, ATP luminescence, 48 h. Potency, µM (series often up to 46.2 µM), for inactives: at the highest dose activity change, negative = growth inhibition, most hits filed as inhibitors. actives 15% (n = 420,000); also: nearly all actives have a fitted effect of over 55% in size
#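 Chicken DT40 Tdp1-/- cells stably complemented with human TDP1 were seeded at 400 cells/well with DMSO in place of 20 nM camptothecin. After compound pinning, cells grew at least 48 hr at 37 °C; viability read by CellTiter-Glo luminescence.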
# GCN5L2 inh – inhibitors of human GCN5L2 histone acetyltransferase; Q92830; GCN5L2 HAT assay, ThioGlo1 CoA-SH fluorescence; Potency, µM (top dose mostly 58.9 µM), without a hit: at the highest dose activity change, negative = inhibition, usual class: inhibitors; actives 0.21% (n = 390,000)
#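 GCN5L2 (20nM final) in 50mM HEPES, 0.1mM EDTA pH 7.5, 0.01% Tween-20 was preincubated 15 min at room temperature with compound, then given ThioGlo1 (50uM), H3(1-25) peptide (75uM) and acetyl-CoA (70uM); CoA-thiol fluorescence (Ex340/Em540) was read at 0 and 20 min.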
# VDR inhibitor – inhibitors of human vitamin D receptor | P11473 | VDR-SRC2-3 peptide fluorescence polarization, 2 h | actives 0.93% (n = 400,000) | Potency, µM, for inactives: max response, negative = inhibition, actives largely listed as inhibitors
#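 After 23 nl compound addition and a short centrifugation, plates sat for 2 hours at ambient temperature; polarization of fluorescence then indicated loss of VDR binding to peptide SRC2-3.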
# Starred values were filed as active, the others as inactive; ? = inconclusive; . = no result given; [ ] = remark or other dose. Calls follow the shape of the dose curve; as a rule, active = well fitted curve in the direction sought with a large enough effect; inconclusive = small, poorly fitted or top-dose-only effect, or another doubt; inactive = no such curve, though single readings can be large; an effect the other way counts as inactive or inconclusive. % is scaled to controls: 0 for no effect and ±100 for the full control effect; potency is read from the fitted curve at half-maximal effect.
SMILES,PLK1 PBD block,TDP1 inh,TDP1 cell CPT,DT40 TDP1 no CPT,GCN5L2 inh,VDR inhibitor
O=c1c2ccccc2n(Cc2ccccc2F)c(=O)n1-c1cccc(F)c1,.,4%,?,15µM*,-5%,2%
CN(C)C(CNc1ncnc2sc3c(c12)CCCCC3)c1ccco1 (stereo unspecified),-5%,4%,?,18µM*,-6%,15%
CCc1noc(C)c1C(=O)Nc1nc(-c2ccc(Cl)cc2Cl)cs1,1%,0%,18µM*,18µM*,-3%,0%
COc1ccc2c(c1)c1c(c(=O)n(-c3ccccc3C)c(=O)n1CC(=O)NCc1ccc(C)cc1)n2C,.,6%,21µM*,13µM*,-4%,13%
Cc1ncc2c(c1CNC(=O)c1ccc3c(c1)OCO3)CCN(C(=O)c1cc3ccccc3n1C)C2,.,.,-8%[9.04 µM],-17%,.,.
O=S(=O)(Nc1cc(Br)cc2cccnc12)c1ccccc1,.,-2%,.,.,.,4%
O=C1C(=Cc2cccc(F)c2)Cc2ccccc21,-13%,.,-20%,?,.,.
COc1ccc(CN2C(=O)C(CC(=O)NC3CCCCC3)CC(C(=O)N(C(C)C)C(C)C)=C2C)cc1 (stereo unspecified),-3%,.,?,15µM*,.,.
COc1ccc(CNC(=O)c2cnn3c(C)c(Cc4c(F)cccc4Cl)c(C)nc23)cc1,.,0%,12µM*,21µM*,-1%,-2%
O=C(NCCN1CCCC1)c1ccc2c(c1)N(Cc1cccc(Cl)c1)C(=O)c1ccccc1S2(=O)=O,0%,1%,?,5%,-1%,-4%
CCc1ccccc1NC(=O)CSc1nnc(-c2ccc(OC)cc2)s1,.,2%,9%,-20%,-6%,6%
COc1cccc(-c2cc3nc4c(c(N5CCC6(CC5)OCCO6)n3n2)CCC4)c1,0%,-2%,18µM*,26µM*,1%,10%
O=[N+]([O-])c1cc(-c2n(-c3ccccn3)c3ccccc3[n+]2-c2ccccn2)ccc1Cl,-7%,5%,16µM*,23µM*,-3%,-10%
CSCc1c(C(=O)NCCc2ccccn2)oc2ccccc12,-2%,9%,6%,-26%,-5%,-3%
O=C(Nc1ccc2nc(SCC(=O)N3CCCc4ccccc43)sc2c1)c1ccccc1,.,4%,21µM*,18µM*,-14%,2%
O=C(Nc1cccnc1)c1ccc(COc2ccccc2Cl)o1,-10%,-3%,18µM*,21µM*,0%,4%
CN(C)CCC1(c2ccccc2)CCN(C)C1=O (stereo unspecified),-7%,.,-12%,0%,.,.
Cc1ccc(C(=O)NCCc2ccc(F)cc2)s1,-16%,3%,?,?,-6%,12%
COc1ccccc1NC(=O)CN(c1ccc(C(C)C)cc1)S(=O)(=O)c1c(C)noc1C,.,5%,18µM*,23µM*,-12%,-14%
NC(=O)C1CCCN(Cc2ccc3c(c2)CN(Cc2ccccc2)CCO3)C1 (stereo unspecified),.,.,6%[9.04 µM],-18%,.,.
COc1ccc(Oc2ncc3nc(-c4cc(F)cc(F)c4)c(=O)n(C)c3n2)cc1,.,.,-3%,-23%,-22%,-1%
COc1ccc(CN2C(=O)Cc3c2nc(N)c2c(N)nc(N4CCOCC4)c(C#N)c32)cc1,-14%,.,15µM*,21µM*,0%,?
COc1ccc(OC)c(CNC(=O)c2nn(C)c3c2CS(=O)(=O)c2ccccc2-3)c1,-16%,2%,4%,-19%,-2%,-18%
CCCCCCCCCCCCCCCC(=O)NCCCC(=O)O,.,5%,.,.,.,1%
CC(C)=NOc1nc(NC(=O)NS(=O)(=O)c2ccccc2Cl)nc(N(C)C)n1,-11%,.,6%,-16%,.,-6%
SMILES,PLK1 PBD block,TDP1 inh,TDP1 cell CPT,DT40 TDP1 no CPT,GCN5L2 inh,VDR inhibitor
C(=C\n1nnc2ccccc21)/c1ccc[nH]1,-4%,.,18µM*,23µM*,-6%,-5%
O=C1C=CC(=Nc2ccc(F)cc2)O1,?,.,2.3µM*,4.6µM*,.,79µM*
N/N=C(/Cc1nc2ccccc2[nH]1)c1ccc([N+](=O)[O-])cc1,-11%,10%,26µM*,?,-6%,?
O=c1c2c(nc3cc(-c4ccc(F)cc4)[nH]n13)CCCC2,-9%,?,?,?,-2%,3%
O=C(CSc1ccccc1C(=O)N1CCN(c2ccccc2)CC1)N1CCCC1,-26%,1%,?,-23%,0%,-11%
COc1cc(Cl)c(C)cc1NC(=O)c1cn(C2CCCC2)c(=O)c2c1c1ccccc1n2C,.,-2%[12.3 µM],0.65µM*,?,-1%,-1%
CCOc1ccccc1NC(=O)c1ccc(C(=O)Nc2ccccc2OCC)cc1,.,-2%[12.3 µM],-11%,-12%,2%,-24%
Cc1cccc(Nc2nc(N3CCOCC3)nc(N3CCOCC3)n2)c1,-1%,4%,9.2µM*,?,-11%,24%
CC1(C)Cc2ccccc2-c2nc3ccccc3c(=O)n21,2%,4%,?,12µM*,-9%,9%
COc1ccc(C(C)(NC(C)=O)c2nc(-c3cc(F)cc(F)c3)cs2)cc1 (stereo unspecified),4%,.,16µM*,21µM*,.,.
CC(=O)c1ccc(C(=O)NCC2Cc3cccc(-c4ncccn4)c3O2)cc1 (stereo unspecified),.,.,3%[9.04 µM],-24%,.,.
Cc1ccc(C(=O)Nc2cc3c(cc2N2CCCCC2)n(C)c(=O)n3C)cc1,-16%,-11%,-29%,1%,-4%,-9%
Cc1ccc(C(C)C)c(OCC(=O)NCC(c2cccs2)N2CCOCC2)c1 (stereo unspecified),2%,4%,26µM*,13µM*,-3%,-3%
CCCNS(=O)(=O)c1cc2c3c(c1)CCN3C(=O)CC2,-13%,-8%,-9%,0%,-4%,6%
Cc1cccc(-c2nnc3sc(-c4ccccc4)nn23)c1,-2%,1%,20µM*,13µM*,3%,-3%
C=CCOc1ccc(CN(C)CC(=O)Nc2ccc3c(c2)CCC3)cc1,1%,-2%,23µM*,?,-9%,-6%

# Compound activity as filed in PubChem BioAssay.
